Laboratory results published in PubChem BioAssay (EPA / NIEHS).
Calls of active or inactive are those of the source. Rule for the calls: active = hit-call score of the fitted dose curve at least 0.9, where 1 is the maximum; inactive = score below 0.9.

test: BSK_SAg_SRB: Viability Assessment in the BioMAP Diversity Plus: SAg Assay (AID 2283096); settings: primary human HUVEC with PBMC;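 note: cells read one day after compound addition; hits may be either gain or loss of signal compared with DMSO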
Description: BSK_SAg is a cell-based, multiplexed-readout assay that uses umbilical vein endothelium and peripheral blood mononuclear cells, a human vascular primary cell co-culture, with measurements taken at 24 hours after chemical dosing in a 96-well plate.BSK_SAg_SRB is an assay component measured in the BSK_SAg assay. It measures protein content, a form of viability reporter, as detected with absorbance signals by Sulforhodamine staining technology.Data from the assay component BSK_SAg_SRB was analyzed into 1 assay endpoint. This assay endpoint, BSK_SAg_SRB, was analyzed with bidirectional fitting relative to DMSO as the negative control and baseline of activity. Using a type of viability reporter, gain or loss-of-signal activity can be used to understand changes in the signaling. Furthermore, this assay endpoint can be referred to as a primary readout, because this assay has produced multiple assay endpoints where this one serves a signaling function. To generalize the intended target to other relatable targets, this assay endpoint is annotated to the cell morphology intended target family, where the subfamily is cell conformation.
The levels of cell surface (or secreted, indicated by the prefix "s") biomarker endpoints were measured by ELISA. Overt cytotoxicity to cells in confluent adherent cultures (all systems other than the BT system) was assessed by measuring total protein levels using sulforhodamine B (SRB) staining in parallel cultures at the time of biomarker measurements, indicated as SRB endpoints. For proliferation assays for adherent cell types, individual cell types are cultured at sub-confluence and relative cell numbers quantified by SRB staining at time points optimized for each system (48 h: 3C and CASM3C systems; 72 h: BT and HDF3CGF systems; 96 h: SAg system). SRB was performed by staining cells with 0.1% SRB after fixation with 10% TCA and reading wells at 560 nm.Viability and proliferation of PBMC (T cells) was quantified by Alamar Blue reduction for the SAg and BT systems. For PBMC viability (referred to as PBMC Cytotoxicity within the assay endpoint names), cells were plated (75,000/well in a 96-well plate) and then chemical samples added for 1 h before addition of activators, SEB and TSST-1 (20 ng/mL final concentration each). Cells were incubated for 90 h. Then, Alamar Blue (20 uL/well) (Invitrogen, Cat DAL1100) was added for 6 h, and the plates were read with a fluorescence microplate reader at 546/580 nm (excitation/emission). For PBMC proliferation, cells were plated and activated as above but incubated for only 16 h prior to addition of Alamar Blue. Plates were read after 6 h.

| SMILES | outcome | AC50 |
| --- | --- | --- |
| Cc1cc(SC2=C(O)C[C@@](CCc3ccc(N)cc3)(C(C)C)OC2=O)c(C(C)(C)C)cc1CO | inactive |  |
| O=Cc1ccccc1C=O | inactive |  |
| Cc1cn([C@H]2C=C[C@@H](CO)O2)c(=O)[nH]c1=O | inactive |  |
| CC(=O)OCC(COC(C)=O)OC(C)=O | inactive |  |
| COC(=O)[C@H]1[C@H]2C[C@@H]3c4[nH]c5cc(OC)ccc5c4CCN3C[C@H]2C[C@@H](OC(=O)c2cc(OC)c(OC)c(OC)c2)[C@@H]1OC |  | 25.9 µM (active) |
| C/C=C/c1ccc(OC)cc1 | inactive |  |
| O=C(O)CC(O)(CC(=O)O)C(=O)O | inactive |  |
| O=C1NC(=O)C(c2ccccc2)(c2ccccc2)N1 | inactive |  |
| CN(C)CCCN(C)CCCN(C)C | inactive |  |
| CN(C)CCCN1c2ccccc2Sc2ccc(Cl)cc21 |  | 28.3 µM (active) |
| CCCCCCCC(=O)OC | inactive |  |
| CCCCCCC(CCCCCCCCCCC(=O)OCC(COC(C)=O)OC(C)=O)OC(C)=O (stereo not given) | inactive |  |
| O=C(O)CN(CC(=O)O)CC(=O)O | inactive |  |
| COC(=O)CCCC(=O)OC | inactive |  |
| O=C(O)c1[nH]n(-c2ccc(S(=O)(=O)O)cc2)c(=O)c1N=Nc1ccc(S(=O)(=O)O)cc1 | inactive |  |
| CCCCCCCCCCCCCCCCO | inactive |  |
| COc1ccc(C(=O)Nc2nc3ccccc3c(NCc3ccccc3)c2C#N)cc1 | inactive |  |
| S=c1[nH]c2ccccc2s1 | inactive |  |
| O=C1CCCCC1 | inactive |  |
| C#CC(O)C(CC)CCCC (stereo not given) | inactive |  |

| SMILES | outcome | AC50 |
| --- | --- | --- |
| C=CCc1ccc(OC)c(OC)c1 | inactive |  |
| CCN(CC)CCOc1ccc(C(=C(Cl)c2ccccc2)c2ccccc2)cc1 |  | 11.1 µM (active) |
| CN(C)C(=O)NC1(c2ccccc2)CCN(CC[C@@]2(c3ccc(F)c(F)c3)CN(C(=O)c3ccccc3)CCO2)CC1 | inactive |  |
| CC(N)=O | inactive |  |
| O=C(NS(=O)(=O)/C=C/c1cccs1)c1ccc(F)cc1Br | inactive |  |
| CC(=O)O[C@]1(C(C)=O)CC[C@H]2[C@@H]3C=C(Cl)C4=CC(=O)[C@@H]5C[C@@H]5[C@]4(C)[C@H]3CC[C@@]21C |  | 31.2 µM (active) |
| Cc1ccc(-c2cc(C(F)(F)F)nn2-c2ccc(S(N)(=O)=O)cc2)cc1 |  | 27.8 µM (active) |
| CSc1ccc(Oc2ccc(S(N)(=O)=O)cc2CN(C)C)cc1C | inactive |  |
| CC(=O)OC1CC(C)OC(C)O1 (stereo not given) | inactive |  |
| NC(=Nc1ccccc1)Nc1ccccc1 | inactive |  |
| CCCCOC(=O)CCCCC(=O)OCCCC | inactive |  |
| Cn1cnc2c1c(=O)[nH]c(=O)n2C | inactive |  |
| CCCCc1nc2cccnc2n1Cc1ccc(-c2ccccc2-c2nnn[nH]2)cc1 | inactive |  |
| CC1=C(C)S(=O)(=O)CCS1(=O)=O | inactive |  |
| Nc1nc(=S)c2[nH]cnc2[nH]1 | inactive |  |
| Cc1cc(Cc2ccc(N)c(C)c2)ccc1N | inactive |  |
| CC(=O)CC(c1ccccc1)c1c(O)c2ccccc2oc1=O (stereo not given) | inactive |  |
| CC(=O)[C@@]1(O)CC[C@H]2[C@@H]3CCC4=CC(=O)CC[C@]4(C)[C@H]3CC[C@@]21C | inactive |  |
| CC(=O)O | inactive |  |
| Oc1ccccc1O |  | 8.32 µM (active) |
